Bioassay records (PubChem)
An excerpt weighted towards active compounds, which were near 2% of everything screened.
TCR CD3 inh – inhibitors of human TCR-CD3 interaction, primary screen, biochemical, fluorescence, TAMRA-labeled TCR probe; T-cell receptor (TCR); inhibition, % at 9.4 µM; 0.37% of 360,000 active; AID 651800, 2012; in the data active = inhibition above about 19%;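 note: recombinant mutant TCR 2C K166C tagged with TAMRA read by polarization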
LEDGF integ inh – blockers of LEDGF/p75-dependent integrase strand transfer – biochemical, TR-FRET, high throughput, primary screen; HIV-1 integrase (with human LEDGF/p75); inhibition, % at 3.7 µM; AID 743269, 2014; TR-FRET IN-LEDGF/p75 DNA integration, Eu/Cy5; 0.64% of 370,000 active;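 active = inhibition above the screen-wide mean plus 3 SD, cut at about 13% in these data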;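 note: signal is the Cy5 over europium emission ratio at 671 and 618 nm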
Rin1 Abl inh – inhibitors of Rin1-Abl protein binding, primary screen, biochemical, TR-FRET; Tyrosine-protein kinase ABL1 (Homo sapiens) + Ras and Rab interactor 1 (Homo sapiens), …; inhibition, % at 7.35 µM; 0.4% of 360,000 active; in the data active = inhibition above about 5%, passing the limit was not always enough
UHRF1 binding – UHRF1 methylated DNA binding inhibitors, primary screen, counter-screen for MBD2 inhibitor project, biochemical, TR-FRET, human UHRF1, single concentration; UHRF1 binding to methylated oligo; inhibition, % at 4.4 µM; AID 687016, 2013; 0.75% of 370,000 active; E3 ubiquitin-protein ligase UHRF1 (Homo sapiens), Q96T88; in the data active = inhibition above about 21%;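 note: UHRF1 SRA domain binding a hemimethylated CpG hairpin DNA probe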
MBD2 inh – inhibitors of MBD2 binding to methylated DNA, primary screen, biochemical, TR-FRET, DNA-binding domain, human. Methyl-CpG-binding domain protein 2 (Homo sapiens), Q9UBB5. MBD2 binding to methylated oligonucleotide. inhibition, % at 4.4 µM. 0.31% of 370,000 active; in the data active = inhibition above about 13%
UHRF1 DNA bind – UHRF1 methylated DNA binding inhibitors, counter-screen for MBD2 inhibitor project, biochemical, TR-FRET, human UHRF1; shares compounds with MBD2 inh; UHRF1 binding to methylated oligonucleotide; inhibition, % at 4.4 µM; 25% of 1,000 active; in the data active = inhibition above about 21%;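 note: UHRF1 SRA domain binding a labeled hemimethylated CpG hairpin DNA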
MBD2 DBD conf – inhibitors of MBD2 binding to methylated DNA, confirmation, biochemical, TR-FRET, DNA-binding domain, human; shares compounds with MBD2 inh; TR-FRET MBD2-DBD binding to methylated oligonucleotide; inhibition, % at 4.4 µM; 26% of 1,000 active; AID 720531, 2013
IN multimer up – HIV-1 IN multimer formation enhancers, counter-screen for LEDGF/p75 integration inhibitor project, biochemical, TR-FRET; TR-FRET HIV-1 integrase multimerization; shares compounds with LEDGF integ inh; AID 1053131, 2014; activation, % at 7.7 µM; 17% of 2,000 active; in the data active = activation above about 8.9%
TRFRET interf – TR-FRET optical interference artefacts, confirmation, artefact control for LEDGF/p75-dependent integration inhibitor project, biochemical, HIV-1 IN multimerization. AID 1053135, 2014. shares compounds with LEDGF integ inh. TR-FRET optical interference counterscreen. inhibition, % at 7.7 µM. 2,000 tested, under 10 active;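 active = inhibition above the mean over all tested compounds plus 3 SD, which no compound reached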
IN-LEDGF confirm – inhibitors of HIV-1 IN-LEDGF/p75 DNA integration, confirmation, biochemical, TR-FRET | shares compounds with LEDGF integ inh | TR-FRET LEDGF/p75-dependent HIV-1 integration | inhibition, % at 3.7 µM | 36% of 2,000 active | AID 1053136, 2014
A number is an active result; i = inactive; nt = no result given. Cut-off read from the data, not from the text of the source, unless noted: active = inhibition above about 14%; inactive = the rest.

SMILES	TCR CD3 inh	LEDGF integ inh	Rin1 Abl inh	UHRF1 binding	MBD2 inh	UHRF1 DNA bind	MBD2 DBD conf	IN multimer up	TRFRET interf	IN-LEDGF confirm
COC(=O)[C@]12C[C@H](CC(=O)NCCCN3CCCC3=O)C(=O)N(Cc3ccccc3)C1=C[C@H](COCc1ccccc1)O[C@@H]2C	nt	i	nt	i	i	nt	nt	nt	nt	nt
CN(CC(=O)Nc1ccc(F)cc1)C(=O)c1cc(-c2cccs2)nn1-c1ccccc1	i	i	i	i	i	nt	nt	nt	nt	nt
C=C(C)C(=O)Nc1cccc(C2=NOC3(C2)C[C@@H](C(N)=O)N(C(=O)C2(C)CC2)C3)c1 (stereo partly drawn)	i	36	i	92	55	94	79	93	i	60
O=C(/C=C/c1ccco1)c1cccnc1	i	67	i	84	31	44	20	i	i	51
COC(=O)[C@]12C[C@H](CC(=O)N3CCCCC3)C(=O)N(CCC3=CCCCC3)C1=C[C@H](COCc1ccccc1)O[C@@H]2C	i	i	nt	i	i	nt	nt	nt	nt	nt
COc1cccc(N2CCN(C(=O)c3cc4c(s3)CCCCC4)CC2)c1	i	i	i	i	i	nt	nt	nt	nt	nt
N#CC1=C(N)C2=CCCC[C@H]2[C@H](c2cccc(F)c2)C1(C#N)C#N	i	i	i	i	i	nt	nt	nt	nt	nt
CCOC(=O)c1ccc(N2C(=O)c3n[nH]c(-c4ccco4)c3C2c2cccc([N+](=O)[O-])c2)cc1 (stereo not drawn)	i	16	i	i	i	nt	nt	i	i	i
Cc1n[nH]c(=S)n(NC(=O)/C=C/C(=O)Nn2c(=S)[nH]nc(C)c2=O)c1=O	i	14	i	41	15	i	i	i	i	29
C=C(C)C(=O)Nc1cccc(C2=NOC3(C2)C[C@@H](C(N)=O)N(C(=O)C(=C)C)C3)c1 (stereo partly drawn)	i	15.5	i	73.6	35.1	72.8	41.8	17.4	i	30.0
COc1ccc(Cc2nc3ccc(C(=O)N(C)C(C)c4ccon4)cc3o2)cc1 (stereo not drawn)	i	i	i	i	i	nt	nt	nt	nt	nt
CC1=NN(c2ccccc2)C(=O)C1	i	31	i	i	18	i	i	i	i	i
C[C@H]1[C@@H](OC(=O)Nc2cccc(C(F)(F)F)c2)CC[C@@]23CCCN2C(=O)CCC[C@@H]13	nt	i	nt	i	i	nt	nt	nt	nt	nt
COc1ccc(C(C)=O)cc1Cn1c(C)c(C(=O)NCC(C)C)sc1=O	i	i	i	i	i	nt	nt	nt	nt	nt
Cc1ccc(NC(=O)[C@@H](Cc2ccccc2)NC(=O)[C@H]2O[C@@H](n3ccc(=O)[nH]c3=O)[C@H](O)[C@@H]2O)cc1C	i	i	nt	i	i	nt	nt	nt	nt	nt
Cc1ccc(OC(C)C(=O)Nc2cccc(S(=O)(=O)N3CCCCCC3)c2)cc1 (stereo not drawn)	i	i	i	i	i	nt	nt	nt	nt	nt
Cc1onc(-c2ccccc2Cl)c1C(=O)NCc1ccco1	i	44.0	i	41.3	25.8	i	14.0	10.0	i	30.5
COc1ccc(CCNC(=O)COC(=O)c2ccc(Br)o2)cc1OC	i	i	i	i	i	nt	nt	nt	nt	nt
COC(=O)[C@H]1[C@H](c2ccccc2)[C@H](C(=O)OC)O[C@H]1c1ccccc1	i	i	i	i	i	nt	nt	nt	nt	nt
